Results with a measured potency or affinity are listed apart. Inconclusive results are not listed. Calls of active or inactive are those of the source.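 The calls were made as follows, unless noted: active = fitted dose curve reaches 40% lysis signal rise at or below the highest valid concentration tested for that sample; inconclusive = flat fit between 30% and 70%, or poor curve fit; inactive = signal falls, stays flat within 30%, or no crossing.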
Experiments:
[1] = fungal growth arrest, C. neoformans – Alamar Blue, cherry-picks, dose response (AID 686998;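 active = falling signal with fitted half-maximal potency no higher than twice the top valid tested dose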)
[2] = C. neoformans lysis by adenylate kinase leakage – AK release luminescence, cherry-picks, dose response (AID 687000);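 also: luminescent detection of adenylate kinase leaking from lysed yeast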
[3] = viability loss in HepG2 hepatoma cells – cell-based, cherry-picks, set 2, cytotoxicity control, dose response (AID 687002;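 active = a dose-response fit showing signal loss, with half-maximal concentration no higher than twice the top tested dose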)
[4] = viability loss in HeLa cells – cell-based, ATP luminescence, cherry-pick samples, cytotoxicity control, dose response (AID 687004;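 active = a fitted half-maximal concentration no higher than twice the top valid tested dose, with signal falling as cells die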)

Measured: outcome

C[C@@H]1CN([C@@H](C)CO)C(=O)c2cccc(NC(=O)c3ccncc3)c2O[C@H]1CN(C)C(=O)Nc1ccccc1
inactive: [1] | [2] | [3] | [4]

Cc1noc(C)c1NC(=O)N(C)C[C@@H]1Oc2ccc(NS(=O)(=O)c3cn(C)cn3)cc2CC(=O)N([C@H](C)CO)C[C@H]1C
inactive: [1] | [2] | [3] | [4]

C[C@H]1CN([C@@H](C)CO)C(=O)c2cc(Br)cnc2O[C@@H]1CN(C)Cc1ccccn1
inactive: [1] | [2] | [3] | [4]

O=C(Cc1cccs1)N1CCN(c2ccc([N+](=O)[O-])cc2)CC1
inactive: [1] | [2] | [3] | [4]

CC(C)CC#Cc1cnc2c(c1)C(=O)N([C@H](C)CO)C[C@@H](C)[C@@H](CN(C)C(=O)c1ccc3c(c1)OCO3)O2
inactive: [1] | [2] | [3] | [4]

COc1ccccc1CNC(=O)C[C@@H]1CC[C@@H]2[C@H](COC[C@@H](O)CN2Cc2ccccc2)O1
inactive: [1] | [2] | [3] | [4]

O=C(c1ccco1)N1N=C(c2cccs2)CC1c1ccccc1O (centres undefined)
inactive: [1] | [2] | [3] | [4]

C/C=C/c1ccc([C@@H]2[C@@H](CNC(=O)C3CC3)N(C(=O)CC)[C@H]2CO)cc1
inactive: [1] | [2] | [3] | [4]

CCC(=O)N1[C@@H]2Cn3c(cccc3=O)[C@H]1[C@@H](C(=O)NCc1ccccc1)[C@@H]2CO
inactive: [1] | [2] | [3] | [4]

C[C@H](CO)N1C[C@H](C)[C@@H](CN(C)Cc2cccc(C(F)(F)F)c2)OCc2cnnn2CCCC1=O
inactive: [1] | [2] | [3] | [4]

CCCC(=O)Nc1ccc2c(c1)OC[C@@H](C)N(Cc1cncnc1)C[C@@H](C)[C@@H](OC)CN(C)C2=O
inactive: [1] | [2] | [3] | [4]

— PubChem BioAssay
